{
  "source": "the supplement of paper PMC12282887",
  "assay_in_all_cases": "promoter activity interaction Z-score (Lux/OD deviation from empty-vector control); higher = stronger promoter induction by the compound",
  "key": {"[1]": {"test_system": "E. coli BW25113 acrABp lux reporter", "in_short": "(§1)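 Low-copy luxCDABE promoter reporters were carried by E. coli BW25113, either wild type or lacking one of three genes, grown in 40 µl LB Lennox in 384-well plates at 37°C. Each compound was run at four 1:2 dilutions in biological duplicates, with OD600 and luminescence read every 30 min for 12 h. Integration used 0–8 h for wild type and 1–9 h for deletion strains, and wells under 10% of the median growth value were removed. Luminescence normalised to growth was fitted against a control, and the Z-transformed residual is the score.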"}, "[2]": {"test_system": "E. coli BW25113 marRABp lux reporter", "in_short": "as §1"}, "[3]": {"test_system": "E. coli BW25113 micFp lux reporter", "in_short": "as §1"}, "[4]": {"test_system": "E. coli BW25113 ompFp lux reporter", "in_short": "as §1"}, "[5]": {"test_system": "E. coli BW25113 robp lux reporter", "in_short": "as §1"}, "[6]": {"test_system": "E. coli BW25113 soxSp lux reporter", "in_short": "as §1"}, "[7]": {"test_system": "E. coli BW25113 tolCp lux reporter", "in_short": "as §1"}, "[8]": {"settings": "0.011 µg/ml, genetic background: wild type"}, "[9]": {"settings": "0.011 µg/ml, genetic background: ΔmarA"}, "[10]": {"settings": "0.011 µg/ml, genetic background: Δrob"}, "[11]": {"settings": "0.011 µg/ml, genetic background: ΔsoxS"}, "[12]": {"settings": "0.022 µg/ml, genetic background: wild type"}, "[13]": {"settings": "0.022 µg/ml, genetic background: ΔmarA"}, "[14]": {"settings": "0.022 µg/ml, genetic background: Δrob"}, "[15]": {"settings": "0.022 µg/ml, genetic background: ΔsoxS"}, "[16]": {"settings": "0.044 µg/ml, genetic background: wild type"}, "[17]": {"settings": "0.044 µg/ml, genetic background: ΔsoxS"}},
  "note": "± gives the standard deviation of the averaged measurements.",
  "data": [
    {"smiles": "COc1c(N2C[C@@H]3CCCN[C@@H]3C2)c(F)cc2c(=O)c(C(=O)O)cn(C3CC3)c12", "note": "[Moxifloxacin]", "values": [
      {"measurement": "promoter activity interaction Z-score", "setting": "[1]; [8]", "result": "0.0749 ± 0.025"},
      {"measurement": "promoter activity interaction Z-score", "setting": "[1]; [9]", "result": "-0.567 ± 0.78"},
      {"measurement": "promoter activity interaction Z-score", "setting": "[1]; [10]", "result": "0.0419 ± 0.7"},
      {"measurement": "promoter activity interaction Z-score", "setting": "[1]; [11]", "result": "0.247 ± 0.25"},
      {"measurement": "promoter activity interaction Z-score", "setting": "[1]; [12]", "result": "0.793 ± 0.42"},
      {"measurement": "promoter activity interaction Z-score", "setting": "[1]; [13]", "result": "1.07 ± 0.44"},
      {"measurement": "promoter activity interaction Z-score", "setting": "[1]; [14]", "result": "0.898 ± 1.1"},
      {"measurement": "promoter activity interaction Z-score", "setting": "[1]; [15]", "result": "0.353 ± 0.12"},
      {"measurement": "promoter activity interaction Z-score", "setting": "[1]; [16]", "result": 3.94},
      {"measurement": "promoter activity interaction Z-score", "setting": "[1]; [17]", "result": "2.12 ± 1.1"},
      {"measurement": "promoter activity interaction Z-score", "setting": "[2]; [8]", "result": "0.044 ± 0.089"},
      {"measurement": "promoter activity interaction Z-score", "setting": "[2]; [9]", "result": "0.14 ± 0.15"},
      {"measurement": "promoter activity interaction Z-score", "setting": "[2]; [10]", "result": "-0.0981 ± 0.19"},
      {"measurement": "promoter activity interaction Z-score", "setting": "[2]; [11]", "result": "0.00173 ± 0.15"},
      {"measurement": "promoter activity interaction Z-score", "setting": "[2]; [12]", "result": "0.5 ± 0.56"},
      {"measurement": "promoter activity interaction Z-score", "setting": "[2]; [13]", "result": "1.62 ± 0.86"},
      {"measurement": "promoter activity interaction Z-score", "setting": "[2]; [14]", "result": "0.689 ± 0.17"},
      {"measurement": "promoter activity interaction Z-score", "setting": "[2]; [15]", "result": "0.0296 ± 0.046"},
      {"measurement": "promoter activity interaction Z-score", "setting": "[2]; [16]", "result": "4.34 ± 1.7"},
      {"measurement": "promoter activity interaction Z-score", "setting": "[2]; [17]", "result": "2.52 ± 1.1"},
      {"measurement": "promoter activity interaction Z-score", "setting": "[3]; [8]", "result": "-0.2 ± 0.019"},
      {"measurement": "promoter activity interaction Z-score", "setting": "[3]; [9]", "result": "0.154 ± 0.019"},
      {"measurement": "promoter activity interaction Z-score", "setting": "[3]; [10]", "result": "0.0249 ± 0.077"},
      {"measurement": "promoter activity interaction Z-score", "setting": "[3]; [11]", "result": "-0.0364 ± 0.073"},
      {"measurement": "promoter activity interaction Z-score", "setting": "[3]; [12]", "result": "-0.17 ± 0.072"},
      {"measurement": "promoter activity interaction Z-score", "setting": "[3]; [13]", "result": "0.371 ± 0.036"},
      {"measurement": "promoter activity interaction Z-score", "setting": "[3]; [14]", "result": "0.129 ± 0.04"},
      {"measurement": "promoter activity interaction Z-score", "setting": "[3]; [15]", "result": "0.0515 ± 0.087"},
      {"measurement": "promoter activity interaction Z-score", "setting": "[3]; [16]", "result": "-0.648 ± 0.45"},
      {"measurement": "promoter activity interaction Z-score", "setting": "[3]; [17]", "result": "-0.721 ± 0.42"},
      {"measurement": "promoter activity interaction Z-score", "setting": "[4]; [8]", "result": "0.138 ± 0.022"},
      {"measurement": "promoter activity interaction Z-score", "setting": "[4]; [9]", "result": "-0.0717 ± 0.18"},
      {"measurement": "promoter activity interaction Z-score", "setting": "[4]; [10]", "result": "0.0886 ± 0.25"},
      {"measurement": "promoter activity interaction Z-score", "setting": "[4]; [11]", "result": "0.123 ± 0.17"},
      {"measurement": "promoter activity interaction Z-score", "setting": "[4]; [12]", "result": "0.271 ± 0.48"},
      {"measurement": "promoter activity interaction Z-score", "setting": "[4]; [13]", "result": "0.695 ± 0.25"},
      {"measurement": "promoter activity interaction Z-score", "setting": "[4]; [14]", "result": "0.555 ± 0.53"},
      {"measurement": "promoter activity interaction Z-score", "setting": "[4]; [15]", "result": "0.184 ± 0.35"},
      {"measurement": "promoter activity interaction Z-score", "setting": "[4]; [16]", "result": "-0.0419 ± 2.9"},
      {"measurement": "promoter activity interaction Z-score", "setting": "[5]; [8]", "result": "1.08 ± 0.33"},
      {"measurement": "promoter activity interaction Z-score", "setting": "[5]; [9]", "result": "0.716 ± 0.13"},
      {"measurement": "promoter activity interaction Z-score", "setting": "[5]; [10]", "result": "0.563 ± 0.16"},
      {"measurement": "promoter activity interaction Z-score", "setting": "[5]; [11]", "result": "0.0805 ± 0.38"},
      {"measurement": "promoter activity interaction Z-score", "setting": "[5]; [12]", "result": "0.311 ± 0.14"},
      {"measurement": "promoter activity interaction Z-score", "setting": "[5]; [13]", "result": "0.295 ± 0.073"},
      {"measurement": "promoter activity interaction Z-score", "setting": "[5]; [14]", "result": "0.251 ± 0.47"},
      {"measurement": "promoter activity interaction Z-score", "setting": "[5]; [15]", "result": "0.687 ± 0.83"},
      {"measurement": "promoter activity interaction Z-score", "setting": "[5]; [16]", "result": "-1.23 ± 0.75"},
      {"measurement": "promoter activity interaction Z-score", "setting": "[5]; [17]", "result": "1.18 ± 0.81"},
      {"measurement": "promoter activity interaction Z-score", "setting": "[6]; [8]", "result": "0.023 ± 0.037"},
      {"measurement": "promoter activity interaction Z-score", "setting": "[6]; [9]", "result": "-0.096 ± 0.089"},
      {"measurement": "promoter activity interaction Z-score", "setting": "[6]; [10]", "result": "0.0641 ± 0.18"},
      {"measurement": "promoter activity interaction Z-score", "setting": "[6]; [11]", "result": "0.135 ± 0.027"},
      {"measurement": "promoter activity interaction Z-score", "setting": "[6]; [12]", "result": "0.0383 ± 0.078"},
      {"measurement": "promoter activity interaction Z-score", "setting": "[6]; [13]", "result": "-0.0462 ± 0.065"},
      {"measurement": "promoter activity interaction Z-score", "setting": "[6]; [14]", "result": "-0.139 ± 0.043"},
      {"measurement": "promoter activity interaction Z-score", "setting": "[6]; [15]", "result": "0.616 ± 0.023"},
      {"measurement": "promoter activity interaction Z-score", "setting": "[6]; [16]", "result": "0.204 ± 0.017"},
      {"measurement": "promoter activity interaction Z-score", "setting": "[6]; [17]", "result": "2.34 ± 1.4"},
      {"measurement": "promoter activity interaction Z-score", "setting": "[7]; [8]", "result": "0.549 ± 0.068"},
      {"measurement": "promoter activity interaction Z-score", "setting": "[7]; [9]", "result": "-0.242 ± 0.2"},
      {"measurement": "promoter activity interaction Z-score", "setting": "[7]; [10]", "result": "-0.0406 ± 1.1"},
      {"measurement": "promoter activity interaction Z-score", "setting": "[7]; [11]", "result": "0.127 ± 0.0073"},
      {"measurement": "promoter activity interaction Z-score", "setting": "[7]; [12]", "result": "-0.356 ± 0.14"},
      {"measurement": "promoter activity interaction Z-score", "setting": "[7]; [13]", "result": "-0.296 ± 0.43"},
      {"measurement": "promoter activity interaction Z-score", "setting": "[7]; [14]", "result": "-0.0729 ± 0.065"},
      {"measurement": "promoter activity interaction Z-score", "setting": "[7]; [15]", "result": "1.75 ± 2.6"},
      {"measurement": "promoter activity interaction Z-score", "setting": "[7]; [16]", "result": "0.111 ± 0.07"},
      {"measurement": "promoter activity interaction Z-score", "setting": "[7]; [17]", "result": "0.782 ± 1.2"}
    ]}
  ]
}
